From PubChem
A selection: hits, their analogues and other compounds. The true share with any hit is near 2.6%.
p53 reactivation – qHTS assay for re-activators of p53 using a Luc reporter. hit rate 0.063% among 320,000. AID 504706, 2011. H1299 p53-A138V BP100-luciferase reporter, luminescence, 24 h. Potency, µM (top dose mostly 92.2 µM), for the others: at the highest dose activity change, positive = activation, hits mostly activators; active = well fitted activation curve with a large enough effect; inconclusive = small, poorly fitted or top-dose-only effect; inactive = no such curve, though single readings can be large or run the other way; note: potency is the fitted concentration of half-maximal effect; % of control where 0% means no effect; nearly all actives have a fitted effect of over 45% in size
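H1299 (p53-null), stable ts p53-A138V + BP100-Luc; 1000 cells/well, Opti-MEM/10% FBS; cpd 4 pt, 1:5; 24 h, 37 deg C, 5% CO2; detection reagent 10 min RT; luminescence.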
hERG WT inh – qHTS for Inhibitors of KCHN2 3.1: Wildtype qHTS; U2OS, BacMam KCNH2, thallium flux FluxOr; active compounds read low; hit rate 0.37% among 340,000; AID 720551, 2013; activity change, % at 1.84 µM;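 active = maximum activity change below -70%; inconclusive = maximum activity change between -70% and -50%; inactive = maximum activity change above -50%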; note: % is set by controls: 0 for no effect and ±100 for the full control effect
Target sequence (Q12809 whole entry, looked up): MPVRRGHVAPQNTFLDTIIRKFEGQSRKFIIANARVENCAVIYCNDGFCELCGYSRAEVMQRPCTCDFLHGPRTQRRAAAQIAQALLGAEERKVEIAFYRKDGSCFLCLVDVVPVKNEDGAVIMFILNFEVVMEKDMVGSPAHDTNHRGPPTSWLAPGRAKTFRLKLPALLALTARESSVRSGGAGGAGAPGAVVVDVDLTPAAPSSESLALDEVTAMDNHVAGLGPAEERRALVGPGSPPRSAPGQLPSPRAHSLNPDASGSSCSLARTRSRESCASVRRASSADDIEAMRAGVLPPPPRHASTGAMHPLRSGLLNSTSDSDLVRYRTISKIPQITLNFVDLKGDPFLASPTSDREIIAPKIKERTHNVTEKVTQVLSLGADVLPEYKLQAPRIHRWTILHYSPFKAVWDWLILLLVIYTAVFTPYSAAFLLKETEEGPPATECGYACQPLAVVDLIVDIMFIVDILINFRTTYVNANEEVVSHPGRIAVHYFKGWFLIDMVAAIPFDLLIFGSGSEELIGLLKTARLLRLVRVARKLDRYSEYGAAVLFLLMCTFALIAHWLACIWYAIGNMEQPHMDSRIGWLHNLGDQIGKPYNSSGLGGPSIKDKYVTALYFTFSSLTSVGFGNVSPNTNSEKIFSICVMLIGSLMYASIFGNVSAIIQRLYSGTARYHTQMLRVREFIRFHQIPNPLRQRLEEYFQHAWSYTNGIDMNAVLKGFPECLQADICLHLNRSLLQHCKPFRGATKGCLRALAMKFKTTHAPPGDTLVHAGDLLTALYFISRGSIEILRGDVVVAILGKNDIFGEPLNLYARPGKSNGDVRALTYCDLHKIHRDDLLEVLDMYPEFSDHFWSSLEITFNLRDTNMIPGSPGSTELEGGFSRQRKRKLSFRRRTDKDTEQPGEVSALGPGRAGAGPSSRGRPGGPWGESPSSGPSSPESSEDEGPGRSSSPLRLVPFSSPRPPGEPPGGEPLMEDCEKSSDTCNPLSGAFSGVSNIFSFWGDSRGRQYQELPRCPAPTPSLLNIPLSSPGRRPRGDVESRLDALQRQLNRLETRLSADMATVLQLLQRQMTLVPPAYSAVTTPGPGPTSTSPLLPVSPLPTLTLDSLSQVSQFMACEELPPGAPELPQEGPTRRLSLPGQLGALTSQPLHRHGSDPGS
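U2OS cells were transduced with wild-type KCNH2 virus (2.03 x 10^8 / mL) for 4 h at room temperature, then cultured overnight at 37 C. Thallium flux was read with FluxOr dye. Rate constants were normalized to DMSO controls.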
TRPV1 potentiator – HTS Assay for Compounds that Act as Potentiators of the Vanilloid Receptor 1; Transient receptor potential cation channel subfamily V member 1 (Homo sapiens), Q8NER1; TRPV1-expressing cells, Fluo-8 calcium influx, capsaicin EC20 potentiation; potentiation, % at 8.33 µM; hit rate 0.02% among 320,000; in the data active = potentiation above about 80%; inconclusive = between about 30% and that limit; note: 0% is about no effect
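Cells expressing TRPV1 were dye-loaded with Fluo-8 and read kinetically: 10 s baseline, 3 min after compound (agonist portion), then 2 min after EC20 capsaicin (allosteric enhancer portion). Calcium-bound dye fluorescence at 480/520 nm.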
KCNH2 3.1 inh – qHTS for Inhibitors of KCHN2 3.1: Mutant qHTS; U2OS KCNH2 3.1, thallium flux FluxOr; active compounds read low; activity change, % (tested at about 1.8 µM); hit rate 0.95% among 340,000;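 active = maximum activity change below -70%; inconclusive = maximum activity change from -70% to -50%; inactive = maximum activity change above -50%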;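 note: thallium influx rate constant from kinetic fluorescence after stimulation buffer; % is set by controls: 0 for no effect and ±100 for the full control effect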
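Thallium flux read-out: FluxOr dye with Red40 quencher in HBSS/HEPES, 45 min at RT. Rate constants from kinetic reads were normalized to positive and negative DMSO controls. Cells: U2OS virally expressing the 3.1 isoform.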
TRPV1 agonist – HTS Assay for Compounds that Act as Agonists of the Vanilloid Receptor 1. TRPV1-expressing cells, Fluo-8 calcium influx, agonist mode. AID 540275, 2011. activation, % at 8.33 µM. hit rate 0.19% among 320,000. Transient receptor potential cation channel subfamily V member 1 (Homo sapiens), Q8NER1; in the data active = activation above about 80%; inconclusive = between about 30% and that limit; note: 0% is about no effect
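Fluo-8 calcium influx in TRPV1-expressing cells, kinetic read (ex 480/em 520 nm). Compound added and read 3 min for agonist activity, followed by capsaicin at EC20 final and 2 min further read for enhancement.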
ClpP mod – qHTS Assay for Activators of ClpP; purified B. subtilis ClpP, FRET peptide cleavage, 20 min; ATP-dependent Clp protease proteolytic subunit (Bacillus subtilis (strain 168)), P80244; Potency, µM (highest dose often 57.5 µM), for inactives: at the highest dose activity change, negative = active; hit rate 1.9% among 340,000; active = well fitted falling curve with a large enough effect; inconclusive = small, poorly fitted or top-dose-only effect; inactive = no such curve, though single readings can be large or run the other way; note: potency is the fitted concentration of half-maximal effect; the source files actives as falling curves though it sought activators and does not explain the sign; nearly all actives have a fitted effect of over 65% in size
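FRET quenching reversal measured ClpP activation: 10 microg/mL B. subtilis ClpP at pH 8 with the FRET-FV decapeptide, read at 430 nm after 320 nm excitation. The 20-min minus 0-min signal was scaled between DMSO/no-enzyme wells and ADEP (5.8 microM final).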
An asterisk follows results filed as active; ? = inconclusive; . = not tested or not shown.

SMILES | p53 reactivation | hERG WT inh | TRPV1 potentiator | KCNH2 3.1 inh | TRPV1 agonist | ClpP mod
COc1cc2c(cc1OC)-c1cc(NC3CCCCCCC3)nc(=O)n1CC2 | -17% | -6 | -4 | -1 | -2 | ?
CC(=O)N(CC(=O)O)c1ccccc1 | 0% | 14 | -6 | -1 | 3 | 18µM*
COCCNC(=O)c1c(N)n(-c2ccccc2)c2nc3ccccc3nc12 | 4% | 12 | -12 | -1 | 16 | 18µM*
O=c1c(S(=O)(=O)c2ccccc2)cn(Cc2ccc(F)cc2)c2cc(N3CCCC3)c(F)cc12 | . | . | . | . | . | -27%
COc1cc2ccccc2cc1C(=O)OCC(=O)c1c(N)n(C)c(=O)n(C)c1=O | -11% | 10 | -3 | 15 | -1 | 32µM*
CCCC(=O)Nc1cc(C)c2c(=O)oc3ccccc3c2n1 | 4% | -4 | -13 | 4 | ? | -4%
Cc1cn([C@H]2C[C@H](O)[C@@H](CNC(=O)[C@H](N)Cc3cn(COCc4ccccc4)cn3)O2)c(=O)[nH]c1=O | . | -8 | . | -21 | . | 1%
Cc1c(Cl)cccc1NC(=O)C(=O)NCCc1csc(-c2ccc(C(F)(F)F)cc2)n1 | . | . | . | . | . | 0%
CCN(CC)c1ccc(/C=N/NC(=O)Nc2ccccc2)cc1 | ? | -5 | -8 | 5 | 4 | 4%
O=C(CCCNC(=O)/C(=C/c1ccc(Br)cc1)NC(=O)c1ccccc1)OCc1ccccc1 | -6% | 0 | 2 | -113* | 5 | .
Nc1nonc1-c1nc2ccccc2n1CC(=O)N1CCCCC1 | -4% | -8 | 6 | -14 | 4 | -1%
CCCCc1nc(N2CCOCC2)c(C#N)c2c1CCCC2 | ? | 6 | -6 | 1 | 18 | 25µM*
CCOC(=O)N1CCc2c(sc3c2c(=O)n(CCc2ccccc2)c(=O)n3CC(=O)Nc2ccc(C)cc2)C1 | . | . | . | . | . | 2%
CCOC(=O)C1=C(O)/C(=C/c2cn(CC(=O)N3CCCC3)c3ccccc23)SC1=Nc1ccccc1 | -2% | -102* | 2 | -13 | 4 | -7%
COCCNC(=O)C1(C)CCCN(C(=O)c2c(-c3ccccc3)noc2C)C1 (stereo not drawn) | . | . | . | . | . | 0%
CNc1ccc(/C=C2\C=Cc3ccccc32)cc1Br | . | . | . | . | . | -1%
CN1CCc2c(sc3c2C(=O)NC(c2ccco2)N3)C1 (stereo not drawn) | 9% | 2 | 4 | 11 | 1 | 28µM*
CCOC(=O)Cc1nnn(CC(=O)OCC)n1 | 5% | -1 | . | 6 | . | -2%
O=C(Cn1c(-c2cccs2)cc2cc(F)ccc21)NCCCN1CCN(c2ccccc2F)CC1 | . | . | . | . | . | 32µM*
C[C@H](CO)N1C[C@H](C)[C@@H](CN(C)S(=O)(=O)c2ccccc2)Oc2ccc(NC(=O)Cn3cnnn3)cc2C1=O | 2% | -5 | . | -92* | . | 1%
CCc1ccc2nc(SCC(=O)Nc3nnc(C)s3)c(C)cc2c1 | 5% | -6 | -1 | -91* | 1 | -15%
COc1ccc(-c2cn3c(n2)sc2cc(C(=O)NC4CCCCCC4)ccc23)cc1 | . | . | . | . | . | -15%
C/C=C/C(=O)Nc1cccc(C2=NOC3(C2)C[C@@H](C(N)=O)N(C(=O)c2cc([N+](=O)[O-])cc([N+](=O)[O-])c2C)C3)c1 (stereo partly drawn) | -5% | 3 | 26 | -84* | -3 | 3%
O=C(Nc1ccc(N2CCN(C(=O)c3ccccc3)CC2)cc1)c1ccc(Br)o1 | -17% | 1 | -13 | -11 | 16 | 0%
CCOC(=O)COc1ccc2c(c1)C(=O)CC1(CCN(C(C)=O)CC1)O2 | 3% | -7 | -3 | 1 | 2 | 28µM*
Cn1c(=O)c(=O)n(C)c2cc(N3CCCC3)c(NC(=O)c3ccc(C(C)(C)C)cc3)cc21 | . | . | . | . | . | 35µM*
COc1ccccc1Nc1nc(N)nc(CN2CCC(Cc3ccccc3)CC2)n1 | -15% | -155* | ? | -104* | 13 | -3%
COc1cc(-c2nc3cccc(C)n3c2Nc2ccc3c(c2)OCCO3)ccc1O | . | . | . | . | . | 3%
